From PubChem BioAssay (NCATS)
Records with an inconclusive call do not appear. Activity calls are given as the source filed them. Calls come from the whole dose curve; as a rule, active = well fitted inhibition curve with a large enough effect; inconclusive = small, poorly fitted or top-dose-only effect; inactive = flat fitted curve, though single readings scatter.

Assays:
[1] = qHTS profiling for inhibitors of Plasmodium falciparum proliferation (AID 504749);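 for activity, negative = inhibition: 0% = DMSO vehicle and full inhibition = artemisinin control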; for all read-outs here: nearly all actives have a fitted effect of over 60% in size; conditions: P. falciparum in erythrocytes, SYBR Green DNA, 72 h; for activity, negative = inhibition: at 28.7 µM (top of the series)
Procedure, shortened: (§1)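 Three-day growth assay of blood-stage parasites in erythrocytes (0.3% parasitemia, 2.5% hematocrit) at 37 C, 5% CO2, quantified by SYBR Green DNA staining after overnight detergent lysis.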

3D7 = assay: as above; conditions: P. falciparum in erythrocytes, SYBR Green DNA, 72 h; series mostly up to 28.7 µM
Procedure, shortened: as §1

7G8 = assay: as above; conditions: P. falciparum in erythrocytes, SYBR Green DNA, 72 h; series mostly up to 28.7 µM
Procedure, shortened: as §1

AA1029 = assay: as above; conditions: P. falciparum in erythrocytes, SYBR Green DNA, 72 h; series mostly up to 28.7 µM
Procedure, shortened: as §1

AS120 = assay: as above; conditions: P. falciparum in erythrocytes, SYBR Green DNA, 72 h; series mostly up to 28.7 µM
Procedure, shortened: as §1

ATS189 = assay: as above; conditions: P. falciparum in erythrocytes, SYBR Green DNA, 72 h; series mostly up to 28.7 µM
Procedure, shortened: as §1

ATS95 = assay: as above; conditions: P. falciparum in erythrocytes, SYBR Green DNA, 72 h; series mostly up to 28.7 µM
Procedure, shortened: as §1

C2A = assay: as above; conditions: P. falciparum in erythrocytes, SYBR Green DNA, 72 h; series mostly up to 28.7 µM
Procedure, shortened: as §1

CP185 = assay: as above; conditions: P. falciparum in erythrocytes, SYBR Green DNA, 72 h; series mostly up to 28.7 µM
Procedure, shortened: as §1

CP191 = assay: as above; conditions: P. falciparum in erythrocytes, SYBR Green DNA, 72 h; series mostly up to 28.7 µM
Procedure, shortened: as §1
Potency is the fitted concentration of half-maximal effect.

CCCCCCCCCCCCCCCC[n+]1ccccc1
active: Potency ([1]; parasite line A) 6.31 µM | Potency ([1]; parasite line B) 6.31 µM | Potency (3D7) 4.47 µM | Potency (7G8) 5.01 µM | Potency (AA1029) 5.01 µM | Potency (AS120) 7.94 µM | Potency (ATS189) 6.31 µM | Potency (ATS95) 7.94 µM | Potency (C2A) 4.47 µM | Potency (CP185) 7.94 µM | Potency (CP191) 4.47 µM

CCCCCCCCCCCCCCCC[N+](C)(C)Cc1ccccc1
active: Potency ([1]; parasite line A) 1.26 µM | Potency ([1]; parasite line B) 5.62 µM | Potency (3D7) 3.98 µM | Potency (7G8) 3.16 µM | Potency (AA1029) 3.16 µM | Potency (AS120) 1 µM | Potency (ATS189) 3.55 µM | Potency (ATS95) 3.55 µM | Potency (C2A) 10 µM | Potency (CP185) 0.501 µM | Potency (CP191) 1 µM

O=S(=O)(O)c1ccc2nc(-c3ccccc3)[nH]c2c1
inactive: activity, negative = inhibition ([1]; parasite line A) 7.74% | activity, negative = inhibition ([1]; parasite line B) 3.12% | Potency (3D7) | Potency (7G8) | Potency (AA1029) | Potency (AS120) | Potency (ATS189) | Potency (ATS95) | Potency (C2A) | Potency (CP185) | Potency (CP191)

O=[N+]([O-])c1ccc(O)c2ncccc12
active: Potency (3D7) 11.2 µM | Potency (7G8) 11.2 µM | Potency (AS120) 10 µM | Potency (C2A) 12.6 µM | Potency (CP191) 12.6 µM

CN1CCC(Nc2ncc3ncnc(Nc4ccc(F)c(Cl)c4)c3n2)CC1
active: Potency ([1]; parasite line A) 8.91 µM | Potency ([1]; parasite line B) 10 µM | Potency (7G8) 2.51 µM | Potency (AA1029) 10 µM | Potency (C2A) 11.2 µM

Nc1ccc2cc3ccc(N)cc3nc2c1
active: Potency (7G8) 2.24 µM

CN1CCCN(C(c2ccccc2)c2ccc(Cl)cc2)CC1 (stereo not given)
active: Potency (7G8) 8.91 µM | Potency (AA1029) 7.94 µM | Potency (AS120) 11.2 µM | Potency (ATS189) 10 µM | Potency (ATS95) 11.2 µM | Potency (C2A) 11.2 µM | Potency (CP191) 10 µM

CCCCCCCCCCCCCC[N+](C)(C)C
active: Potency ([1]; parasite line A) 5.01 µM | Potency ([1]; parasite line B) 7.08 µM | Potency (3D7) 3.98 µM | Potency (7G8) 2.24 µM | Potency (AA1029) 4.47 µM | Potency (AS120) 5.62 µM | Potency (ATS189) 5.62 µM | Potency (ATS95) 7.08 µM | Potency (C2A) 3.98 µM | Potency (CP185) 5.62 µM | Potency (CP191) 4.47 µM

O=C(Nc1ccc(Cl)cc1)Nc1ccc(Cl)c(Cl)c1
active: Potency ([1]; parasite line A) 3.16 µM | Potency ([1]; parasite line B) 3.98 µM | Potency (3D7) 5.01 µM | Potency (7G8) 0.501 µM | Potency (AA1029) 5.62 µM | Potency (AS120) 2.24 µM | Potency (ATS189) 3.16 µM | Potency (ATS95) 3.16 µM | Potency (C2A) 3.16 µM | Potency (CP185) 2.51 µM | Potency (CP191) 2.82 µM

Nc1c2ccccc2nc2ccccc12
active: Potency ([1]; parasite line A) 7.94 µM | Potency ([1]; parasite line B) 11.2 µM | Potency (7G8) 3.16 µM | Potency (AA1029) 7.08 µM | Potency (AS120) 12.6 µM | Potency (ATS189) 7.08 µM | Potency (ATS95) 11.2 µM | Potency (CP185) 8.91 µM | Potency (CP191) 11.2 µM

Nc1ncnc2nc[nH]c12
inactive: activity, negative = inhibition ([1]; parasite line A) -12.9% | activity, negative = inhibition ([1]; parasite line B) -6.26% | Potency (3D7) | Potency (7G8) | Potency (AA1029) | Potency (AS120) | Potency (ATS189) | Potency (ATS95) | Potency (C2A) | Potency (CP185) | Potency (CP191)

CC(NCCC(c1ccccc1)c1ccccc1)c1ccccc1 (stereo not given)
active: Potency (7G8) 2.24 µM | Potency (AA1029) 12.6 µM | Potency (AS120) 11.2 µM | Potency (ATS95) 11.2 µM | Potency (C2A) 10 µM | Potency (CP185) 8.91 µM | Potency (CP191) 10 µM
